Source: PubChem BioAssay
Pf apPOL block: Pf-apPOL DNA polymerase inhibition; AID 1794808; Recombinant Pf-apPOL, molecular beacon fluorescence, 1.5 h; 210,000 compounds, 0.25% hits; inhibition, % at 10 µM
mHTT CaM bind: inhibitors of human mutant huntingtin-calmodulin interaction; inhibition, % at 15 µM; P42858; AlphaScreen His-mHTT/GST-CaM binding, luminescence; 190,000 compounds, 3.6% hits; AID 1671202
Hits are given with their value. The full list was thinned out, with hits kept by preference. Cut-off read from the data, not from the text of the source: active = inhibition above about 50%; inactive = the rest.

Screening Cc1ccc(S(=O)(=O)c2nc(-c3cccs3)oc2N2CCOCC2)cc1 returned Pf apPOL block inactive and mHTT CaM bind inactive.
`CC(=O)N1/C(=C/c2ccc(N(C)C)cc2)C(=O)c2ccccc21` gave Pf apPOL block inactive and mHTT CaM bind 84.
`Cc1nnc(N2C(=O)C(O)=C(C(=O)c3ccco3)C2c2cccc(Oc3ccccc3)c2)s1` (stereo not drawn) gave Pf apPOL block inactive and mHTT CaM bind 55.5.
CSc1nnc2c(n1)OC(c1cccnc1)N(C(C)=O)c1ccccc1-2 (stereo not drawn) was read as Pf apPOL block inactive and mHTT CaM bind inactive.
For Cc1ccc(Nc2c3c4c(cccc4n(C)c2=O)C(=O)c2ccccc2-3)cc1 the results were Pf apPOL block inactive and mHTT CaM bind inactive.
Screening COc1ccccc1OCCCCN1CCOCC1 returned Pf apPOL block inactive and mHTT CaM bind inactive.
For CC(C)CN1CCN(C(=O)C2CCCN(c3nnc4ccc(Cl)cn34)C2)CC1 (stereo not drawn) the results were Pf apPOL block inactive and mHTT CaM bind inactive.
For Brc1csc(CN2CCc3nc(Nc4ccccc4)ncc3C2)c1 the results were Pf apPOL block inactive and mHTT CaM bind inactive.
For Cc1ccc(C)c(S(=O)(=O)N=C2C=CC(=O)c3ccccc32)c1 the results were Pf apPOL block inactive and mHTT CaM bind 96.0.
Screening Cc1cccc(NC(=O)Cn2ccc3sc(C)cc3c2=O)c1 returned Pf apPOL block inactive and mHTT CaM bind inactive.
CC(C)(C)c1cc(O)c(C(C)(C)C)cc1O was read as Pf apPOL block inactive and mHTT CaM bind inactive.
For CN(C1CCCCC1)S(=O)(=O)c1ccc(C(=O)Nc2nc(-c3ccccn3)cs2)cc1 the results were Pf apPOL block inactive and mHTT CaM bind 99.
`Cc1oc2ccc(OCc3cccc(F)c3)cc2c1C(=O)O` gave Pf apPOL block 56 and mHTT CaM bind inactive.
COc1ccc(N=c2scc(-c3ccc(Br)cc3)n2CCO)cc1 was read as Pf apPOL block inactive and mHTT CaM bind 59.
Screening CCN(CC)C1=C(n2nnc3ccccc32)C(=O)c2ccccc2C1=O returned Pf apPOL block inactive and mHTT CaM bind inactive.
For Cc1cc(C)cc(N2C(=O)NC3CC2(C)Oc2ccc(Cl)cc23)c1 (stereo not drawn) the results were Pf apPOL block inactive and mHTT CaM bind inactive.
COc1ccc(NC(=O)Nc2cccc(-c3ccc(N4CCOCC4)nn3)c2)cc1OC was read as Pf apPOL block inactive and mHTT CaM bind 50.
Cn1nc(-c2nnc(-c3ccccc3F)o2)c2c1CCN(C(=O)c1cccc(F)c1)C2 was read as Pf apPOL block inactive and mHTT CaM bind inactive.
`CCC(=O)Nc1ccc2c(c1)N(C(C)=O)CCC2` gave Pf apPOL block inactive and mHTT CaM bind inactive.
Screening CCCC(=O)N1CCCC(c2ccnc(Nc3ccc(C)cc3)n2)C1 (stereo not drawn) returned Pf apPOL block inactive and mHTT CaM bind inactive.
O=C(Cn1cccc1-c1nc(-c2ccccc2)cs1)NC1CCCC1 was read as Pf apPOL block inactive and mHTT CaM bind inactive.
`CCOC(=O)c1ccccc1NC(=O)N1CC2CCCN2c2ccccc21` (stereo not drawn) gave Pf apPOL block inactive and mHTT CaM bind 68.3.
Cc1ccccc1N1CCN(C(C)C(=O)NCc2cccnc2)CC1 (stereo not drawn) was read as Pf apPOL block inactive and mHTT CaM bind inactive.
Screening O=C(Nc1ccc2c(c1)OCCO2)c1sc2ccccc2c1Cl returned Pf apPOL block inactive and mHTT CaM bind inactive.
`CCN(CC)CC(=O)N1c2ccccc2Sc2ccc(Cl)cc21` gave Pf apPOL block inactive and mHTT CaM bind inactive.
CCC(CC)C(=O)Nc1c(C)cccc1C was read as Pf apPOL block inactive and mHTT CaM bind inactive.
`O=C(Cc1csc(NC(=O)c2cnccn2)n1)Nc1nc(-c2cccnc2)cs1` gave Pf apPOL block 55.0 and mHTT CaM bind 99.5.
Screening Brc1ccc2[nH]c3c(c2c1)CCC3 returned Pf apPOL block inactive.
COC(=O)Oc1ccc2c(=O)c(Oc3ccccc3Cl)coc2c1 was read as Pf apPOL block inactive and mHTT CaM bind 69.
`CC(=O)Nc1cccc(N2CC(C(=O)Nc3nc4ccc(Cl)cc4s3)CC2=O)c1` (stereo not drawn) gave Pf apPOL block inactive and mHTT CaM bind 53.
Cc1ccc(NC(=O)Nc2nnc3ccccn23)cc1Cl was read as Pf apPOL block inactive and mHTT CaM bind inactive.
`Oc1ccc(O)c2c1C1c3ccccc3C2c2ccccc21` gave Pf apPOL block inactive and mHTT CaM bind inactive.
Screening CSc1nnc(-c2nn(C)c3c2CN(C(=O)CC(C)C)CC3)n1C returned Pf apPOL block inactive and mHTT CaM bind inactive.
For Cc1csc(NC(=O)CSc2ccc(NC(=O)c3cccs3)nn2)n1 the results were Pf apPOL block inactive and mHTT CaM bind inactive.
For CCC(=O)N1CCN(c2nc(C)nc(C)c2Cc2ccc(Cl)cc2Cl)CC1 the results were Pf apPOL block inactive and mHTT CaM bind 52.
NCCc1nc(-c2ccc(Cl)cc2)cs1 was read as Pf apPOL block inactive and mHTT CaM bind inactive.
COc1ccc(CNc2cc([N+](=O)[O-])ccc2OC)cc1 was read as Pf apPOL block inactive and mHTT CaM bind inactive.
Screening O=[N+]([O-])c1ccc(/C=C/CNc2cccc(F)c2)o1 returned Pf apPOL block inactive and mHTT CaM bind 58.7.
O=C(Nc1ccc2c(c1)OCCO2)c1csc(-c2cccs2)n1 was read as Pf apPOL block inactive.
Screening CCC(=O)N1CCN(c2nc(C)nc(C)c2Cc2c(F)cccc2Cl)CC1 returned Pf apPOL block inactive and mHTT CaM bind inactive.
`CC(C)NC(=O)N1CCC2(CC1)Nc1cc(F)ccc1-n1cccc12` gave Pf apPOL block inactive and mHTT CaM bind inactive.
CSC(N=CN(C)C)=NN=C(C)c1ccc(Cl)c(Cl)c1 was read as Pf apPOL block inactive.
For Cc1ccc2nc(Cl)cc(C)c2c1 the results were mHTT CaM bind inactive.
`O=c1c2cn[nH]c2nc(SCc2cccc([N+](=O)[O-])c2)n1-c1ccc(Cl)cc1` gave Pf apPOL block inactive and mHTT CaM bind inactive.
`Cc1[nH]nc2c1C(c1ccco1)CC(c1ccco1)=C2` (stereo not drawn) gave mHTT CaM bind 64.5.
For CCC(Sc1nc2n[nH]c(C)c2c(=N)n1-c1ccc(C)cc1)C(=O)N1CCCC1 (stereo not drawn) the results were Pf apPOL block inactive and mHTT CaM bind 54.
For CC1=Nc2cc(C(=O)NCCCN3CCC(C)CC3)ccc2Sc2ccc(Cl)cc21 the results were Pf apPOL block inactive and mHTT CaM bind 53.
COc1cc(C2(c3ccc(O)c(OC)c3)C(=O)Nc3c(C)cc(Br)cc32)ccc1O was read as Pf apPOL block inactive and mHTT CaM bind 60.
`O=C(Nc1ccc(N2CCOCC2)c(Cl)c1)c1ccccc1` gave Pf apPOL block inactive and mHTT CaM bind inactive.
`COc1ccc(NC(=O)C2CCN(C(=O)c3ccc(F)cc3)CC2)c(OC)c1` gave Pf apPOL block inactive and mHTT CaM bind inactive.
Screening CC1CC(C)CN(C(=O)c2ccccc2[N+](=O)[O-])C1 (stereo not drawn) returned Pf apPOL block inactive and mHTT CaM bind inactive.
Screening C[C@@H](c1ccccc1)N1C[C@@H](COCc2ccccc2)Oc2cc(N3CC[C@H](O)C3)ccc2S1(=O)=O returned Pf apPOL block inactive and mHTT CaM bind 55.
Cn1cc(-c2[nH]ncc2Cl)cn1 was read as mHTT CaM bind inactive.
For C=CCn1c(SCC(=O)Nc2ccc(F)cc2)nnc1-c1cccc(OC)c1 the results were Pf apPOL block inactive and mHTT CaM bind inactive.
O=C(NCCC1=CCCCC1)C(=O)NCC1(O)CCc2ccccc2C1 (stereo not drawn) was read as Pf apPOL block inactive and mHTT CaM bind inactive.
`O=C(c1noc2c1CCCCC2)N1CCN(Cc2ccc3c(c2)OCO3)CC1` gave Pf apPOL block inactive and mHTT CaM bind inactive.
For COc1ccc(C(=O)N2CCC(N3CCCCCC3)CC2)cc1 the results were Pf apPOL block inactive and mHTT CaM bind inactive.
